Test systems include NCI-H226 lung; NCI-H322M lung; HOP-62 NSCLC; NCI-H460 lung; HOP-92 NSCLC; NCI-H522 lung; A549/ATCC NSCLC; 786-0 renal; COLO 205 colon; DU-145 prostate; K-562 leukemia; MALME-3M melanoma; MDA-MB-231 breast; RXF 393 renal; SF-268 CNS; SF-295 CNS; SF-539 CNS; UACC-257 melanoma; M14 melanoma; HCT-15 colon.
Assay in all cases: NCI-60 one-dose screen, 48 h (100 = growth as untreated, 0 = no growth, -100 = all killed)
Holding throughout (settings): 10 µM unless noted

About 83,000 compounds went through this panel and 20% of them were active in at least one assay; those are over-represented in the sample as a whole.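 Plates (96-well) were seeded with cells, treated with compound at one concentration, and incubated for 48 hours before percent growth was determined.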 A number with no mark means an inactive call. Calls of active or inactive are those of the source. The calls were made as follows: active = growth percent below 10; inactive = the rest.

This is an account of results in PubChem BioAssay (NCI).

As for `Nc1c(C(=O)c2ccc(Br)cc2)oc2nc(-c3cnccn3)cc(-c3cccs3)c12`, the growth in the assay with NCI-H226 lung was 98.6%; with NCI-H322M lung, 103%; with HOP-62 NSCLC it was 94%; with NCI-H460 lung, 97.2%; in the assay with HOP-92 NSCLC, 90.8%; in the assay with NCI-H522 lung, 98.8%. The growth in the assay on A549/ATCC NSCLC was 103%; with 786-0 renal, 102%; in the assay with COLO 205 colon it was 118%; in the assay on DU-145 prostate it was 107%; in the assay on K-562 leukemia it was 92.7%; with MALME-3M melanoma, 102%. For the same compound, the growth in the assay on MDA-MB-231 breast was 101%; with RXF 393 renal, 96.6%; with SF-268 CNS, 104%; in the assay on SF-295 CNS it was 99.6%; in the assay with SF-539 CNS, 98.8%; with UACC-257 melanoma it was 103%. The growth with M14 melanoma is 98.9%; with HCT-15 colon, 97.7%.
For the compound `CS(=O)(=O)c1ccc(-c2nc3ccccn3c2/C=N/Nc2nc(-c3ccc(Br)cc3)cs2)cc1`, the growth is 108% in the assay with NCI-H226 lung; 111% in the assay with NCI-H322M lung; 121% in the assay with HOP-62 NSCLC; 104% in the assay on NCI-H460 lung; 116% in the assay on HOP-92 NSCLC; 99.8% in the assay with NCI-H522 lung. Besides, the growth in the assay with A549/ATCC NSCLC was 109%; with 786-0 renal, 84.8%; in the assay on COLO 205 colon it was 116%; with DU-145 prostate, 109%; in the assay on K-562 leukemia it was 86.1%; in the assay on MALME-3M melanoma, 128%. Besides, the growth in the assay on MDA-MB-231 breast is 105%; in the assay on RXF 393 renal it was 99.7%; with SF-268 CNS, 108%; in the assay with SF-295 CNS, 102%; with SF-539 CNS, 105%; in the assay with UACC-257 melanoma, 122%. Also, the growth in the assay with M14 melanoma was 112%; with HCT-15 colon, 92.6%.
On to `C/C(=N/NC(N)=S)c1ccc(Nc2nc(SCC(C)C)nc(-c3ccc(F)cc3)c2C#N)cc1`, for which the growth is -16.9% (active) in the assay with NCI-H226 lung; 31.4% in the assay on NCI-H322M lung; -11.1% (active) in the assay with HOP-62 NSCLC; -62.2% (active) in the assay with NCI-H460 lung; -39.1% (active) in the assay with HOP-92 NSCLC; 34.1% in the assay with NCI-H522 lung. Moreover, the growth was -2.25% (active) in the assay on A549/ATCC NSCLC; 4.53% (active) with 786-0 renal; 16.8% in the assay on COLO 205 colon; 18.9% in the assay on DU-145 prostate; 4.78% (active) in the assay with K-562 leukemia; 24.9% in the assay on MALME-3M melanoma. Moreover, the growth was 15% with MDA-MB-231 breast; -45.4% (active) in the assay with RXF 393 renal; 25.3% in the assay on SF-268 CNS; -69.8% (active) with SF-295 CNS; -58.6% (active) in the assay with SF-539 CNS; 63.3% in the assay on UACC-257 melanoma. Moreover, the figures for the growth in the assay with M14 melanoma and with HCT-15 colon were 28.3% and 25.2%, respectively.
As for `CN1CCc2c(sc3ncnc(N/N=C/c4ccc(Cl)c(Cl)c4)c23)C1`, the growth was 56.9% with NCI-H226 lung; -3.96% (active) in the assay with NCI-H322M lung; 69.7% in the assay with HOP-62 NSCLC; 0.478% (active) in the assay on NCI-H460 lung; 37.4% in the assay on HOP-92 NSCLC; 89.9% in the assay with NCI-H522 lung. For the same compound, the growth is 21.8% in the assay with A549/ATCC NSCLC; -57.1% (active) in the assay on 786-0 renal; 36.1% in the assay on COLO 205 colon; 48.9% with DU-145 prostate; 27.4% in the assay on K-562 leukemia; 38.6% with MALME-3M melanoma. In addition, the growth is 13.7% with MDA-MB-231 breast; 42.1% with RXF 393 renal; 61.1% with SF-268 CNS; 34.7% in the assay on SF-295 CNS; -61.6% (active) in the assay on SF-539 CNS; 92.4% in the assay on UACC-257 melanoma. Moreover, the growth in the assay on M14 melanoma was -11.8% (active); in the assay with HCT-15 colon, 3.04% (active).
Turning to `Cc1cccc(/C=C/c2nn3c(-c4ccco4)nnc3s2)c1`, the growth in the assay on NCI-H226 lung was 96.5%; in the assay on NCI-H322M lung, 94.4%; in the assay with HOP-62 NSCLC, 100%; in the assay with NCI-H460 lung, 102%; in the assay on HOP-92 NSCLC, 119%; in the assay with NCI-H522 lung, 95.2%. Also, the growth in the assay with A549/ATCC NSCLC is 95.3%; in the assay with 786-0 renal it was 97.6%; with COLO 205 colon it was 107%; in the assay with DU-145 prostate, 105%; in the assay on K-562 leukemia, 93%; in the assay with MALME-3M melanoma it was 96.9%. Moreover, the growth is 98.2% with MDA-MB-231 breast; 111% with RXF 393 renal; 105% with SF-268 CNS; 94.5% in the assay with SF-295 CNS; 94.9% with SF-539 CNS; 98.3% in the assay on UACC-257 melanoma. The growth in the assay with M14 melanoma was 101%; with HCT-15 colon, 88.1%.
Take `CN1CCN(Cc2ccc(NC(=O)c3cncc(C#Cc4cnc5[nH]ncc5c4)c3)cc2C(F)(F)F)CC1`: the growth in the assay on NCI-H226 lung was 20.4%; in the assay with NCI-H322M lung, 45.8%; in the assay on HOP-62 NSCLC, 50.8%; in the assay on NCI-H460 lung, 11.1%; with HOP-92 NSCLC, -12.2% (active); in the assay on NCI-H522 lung, 50.9%. The growth in the assay with A549/ATCC NSCLC was 34.3%; in the assay with 786-0 renal, 45.7%; with COLO 205 colon it was 21.1%; in the assay with DU-145 prostate, 32.8%; in the assay on K-562 leukemia it was 3.87% (active); in the assay on MALME-3M melanoma, -27.9% (active). Moreover, the growth was -23.8% (active) in the assay with MDA-MB-231 breast; -2.95% (active) in the assay with RXF 393 renal; 37.7% with SF-268 CNS; 35.4% in the assay with SF-295 CNS; 13% in the assay with SF-539 CNS; 40.5% in the assay on UACC-257 melanoma. The values for the growth with M14 melanoma and in the assay on HCT-15 colon were 8.74% (active) and 19.4%, respectively.
As to `CCOc1ccc2nc(NC(=O)c3ccc(C(F)(F)F)cc3)sc2c1`, the growth is 107% with NCI-H226 lung; 107% in the assay on NCI-H322M lung; 118% with HOP-62 NSCLC; 101% with NCI-H460 lung; 139% with HOP-92 NSCLC; 94.4% with NCI-H522 lung. Besides, the growth in the assay on A549/ATCC NSCLC is 101%; in the assay with 786-0 renal, 99.6%; with COLO 205 colon, 117%; in the assay with DU-145 prostate, 105%; in the assay on K-562 leukemia, 108%; in the assay on MALME-3M melanoma, 112%. The growth in the assay with MDA-MB-231 breast is 106%; in the assay with RXF 393 renal it was 114%; in the assay with SF-268 CNS, 106%; with SF-295 CNS it was 111%; in the assay with SF-539 CNS, 105%; with UACC-257 melanoma, 107%. Also, the growth is 107% with M14 melanoma and 100% in the assay with HCT-15 colon.
With `Clc1ccc(-c2cn3cc(Cc4ccc(Cl)c(Cl)c4)sc3n2)cc1`, the growth in the assay with NCI-H226 lung is 85.7%; in the assay on NCI-H322M lung it was 70.5%; with HOP-62 NSCLC, 70.4%; in the assay on NCI-H460 lung, 22.5%; in the assay with HOP-92 NSCLC, 81.8%; in the assay with NCI-H522 lung, 76%. Besides, the growth was 61.3% with A549/ATCC NSCLC; 84% in the assay on 786-0 renal; 42.7% with COLO 205 colon; 69.6% in the assay on DU-145 prostate; 34.7% in the assay with K-562 leukemia; 86.3% with MALME-3M melanoma. Moreover, the growth in the assay with MDA-MB-231 breast was 72.7%; with RXF 393 renal, 104%; with SF-268 CNS, 86.2%; in the assay with SF-295 CNS, 35.8%; in the assay with SF-539 CNS, 83.8%; with UACC-257 melanoma it was 52.3%. In addition, the growth in the assay with M14 melanoma is 20.2%; in the assay on HCT-15 colon, 60.7%.
